In ChEMBL document CHEMBL1961873, “Compounds: GSK PKIS; Assays: Nanosyn kinase panel” (2012) one finds inhibition data, which are given here for six compounds.

In experiment [1] the target is Tyrosine-protein kinase Fer (Homo sapiens) (UniProt P16591). Conditions: at 1 µM.
The target in experiment [2] is Tyrosine-protein kinase Fes/Fps (Homo sapiens) (UniProt P07332). Conditions: at 0.1 µM.
For experiment [3] the target is unchanged. As to conditions: at 1 µM.
Experiment [4] has as its target Fibroblast growth factor receptor 1 (Homo sapiens) (UniProt P11362). As to conditions: at 0.1 µM.
Experiment [5] has the same target. As to conditions: at 1 µM.
In experiment [6] the target is Fibroblast growth factor receptor 2 (Homo sapiens) (UniProt P21802). Conditions: at 0.1 µM.
The target is the same in experiment [7]. As to conditions: at 1 µM.
The target of experiment [8] is Fibroblast growth factor receptor 3 (Homo sapiens) (UniProt P22607). Conditions: at 0.1 µM.
Experiment [9] has the same target. As to conditions: at 1 µM.
Experiment [10] addresses Fibroblast growth factor receptor 4 (Homo sapiens) (UniProt P22455). As to conditions: at 0.1 µM.
The target is the same in experiment [11]. Conditions: at 1 µM.
The target of experiment [12] is Tyrosine-protein kinase Fgr (Homo sapiens) (UniProt P09769). As to conditions: at 0.1 µM.
The target is the same in experiment [13]. As to conditions: at 1 µM.
In experiment [14] the target is Vascular endothelial growth factor receptor 1 (Homo sapiens) (UniProt P17948). As to conditions: at 0.1 µM.
The target is the same in experiment [15]. Conditions: at 1 µM.
The target of experiment [16] is Receptor-type tyrosine-protein kinase FLT3 (Homo sapiens) (UniProt P36888). Conditions: at 0.1 µM.
The target is the same in experiment [17]. As to conditions: at 1 µM.
In experiment [18] the test system is T1, Receptor-type tyrosine-protein kinase FLT3 (Homo sapiens), P36888 [D835Y].
T1 sequence (whole entry): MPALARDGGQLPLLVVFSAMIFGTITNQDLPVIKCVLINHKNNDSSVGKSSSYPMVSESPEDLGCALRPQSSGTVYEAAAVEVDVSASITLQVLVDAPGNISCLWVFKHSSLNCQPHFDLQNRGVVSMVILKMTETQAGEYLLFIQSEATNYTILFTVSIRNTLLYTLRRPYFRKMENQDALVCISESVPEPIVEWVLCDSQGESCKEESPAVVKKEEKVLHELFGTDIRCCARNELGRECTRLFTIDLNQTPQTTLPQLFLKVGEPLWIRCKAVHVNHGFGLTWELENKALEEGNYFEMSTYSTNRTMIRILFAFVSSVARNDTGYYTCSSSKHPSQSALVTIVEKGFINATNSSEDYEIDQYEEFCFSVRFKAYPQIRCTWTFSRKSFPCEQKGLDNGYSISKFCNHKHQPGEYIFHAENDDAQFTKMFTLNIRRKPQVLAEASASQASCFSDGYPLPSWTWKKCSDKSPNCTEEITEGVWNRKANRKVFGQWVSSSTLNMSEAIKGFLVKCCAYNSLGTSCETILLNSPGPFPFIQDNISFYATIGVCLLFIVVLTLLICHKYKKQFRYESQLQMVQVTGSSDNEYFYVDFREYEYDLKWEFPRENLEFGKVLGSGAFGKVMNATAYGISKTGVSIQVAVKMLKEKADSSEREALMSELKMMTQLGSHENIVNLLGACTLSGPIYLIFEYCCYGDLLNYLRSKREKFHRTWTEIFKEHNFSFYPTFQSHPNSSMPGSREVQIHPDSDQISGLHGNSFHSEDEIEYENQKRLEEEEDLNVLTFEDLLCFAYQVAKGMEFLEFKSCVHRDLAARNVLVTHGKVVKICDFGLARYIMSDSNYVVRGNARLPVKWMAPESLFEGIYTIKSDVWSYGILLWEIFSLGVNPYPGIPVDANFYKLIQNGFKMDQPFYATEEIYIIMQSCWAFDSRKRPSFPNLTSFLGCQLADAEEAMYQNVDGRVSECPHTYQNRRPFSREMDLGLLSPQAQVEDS
As to conditions: at 0.1 µM.

The target of experiment [19] is Non-receptor tyrosine-protein kinase TYK2 (Homo sapiens) (UniProt P29597). Conditions: at 1 µM.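 Also: values are mean percent inhibition of TYK2 kinase.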
The target of experiment [20] is T2, Tyrosine-protein kinase receptor TYRO3 (Homo sapiens) (UniProt Q06418).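 Also: reported percentages are averaged inhibition values of TYRO3 kinase activity.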
T2 sequence (whole entry): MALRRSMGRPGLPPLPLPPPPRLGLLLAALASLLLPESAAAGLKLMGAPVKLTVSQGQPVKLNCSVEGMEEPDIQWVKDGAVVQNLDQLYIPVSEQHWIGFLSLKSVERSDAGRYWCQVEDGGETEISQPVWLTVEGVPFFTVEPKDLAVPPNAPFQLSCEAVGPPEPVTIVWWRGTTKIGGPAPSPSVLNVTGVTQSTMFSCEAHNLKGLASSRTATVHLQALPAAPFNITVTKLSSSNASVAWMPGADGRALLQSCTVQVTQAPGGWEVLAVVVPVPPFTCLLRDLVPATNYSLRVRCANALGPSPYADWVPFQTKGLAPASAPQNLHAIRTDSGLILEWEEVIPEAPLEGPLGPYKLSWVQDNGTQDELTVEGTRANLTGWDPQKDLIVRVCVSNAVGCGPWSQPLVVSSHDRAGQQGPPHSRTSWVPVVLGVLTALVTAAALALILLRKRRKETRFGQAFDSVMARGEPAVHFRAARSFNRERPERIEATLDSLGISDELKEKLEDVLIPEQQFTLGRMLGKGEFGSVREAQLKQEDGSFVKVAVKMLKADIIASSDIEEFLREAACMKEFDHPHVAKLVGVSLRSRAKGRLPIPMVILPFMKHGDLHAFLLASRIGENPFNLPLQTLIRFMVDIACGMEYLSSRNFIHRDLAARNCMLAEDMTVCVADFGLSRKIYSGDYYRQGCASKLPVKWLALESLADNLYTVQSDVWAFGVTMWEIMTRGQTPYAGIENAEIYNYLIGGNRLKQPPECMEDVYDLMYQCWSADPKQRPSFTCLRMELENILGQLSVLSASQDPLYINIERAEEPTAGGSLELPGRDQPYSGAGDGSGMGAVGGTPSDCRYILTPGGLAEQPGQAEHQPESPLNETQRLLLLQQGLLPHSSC
As to conditions: at 0.1 µM.

Sequence of Fibroblast growth factor receptor 3 (Homo sapiens) (P22607 23-806 limits assumed): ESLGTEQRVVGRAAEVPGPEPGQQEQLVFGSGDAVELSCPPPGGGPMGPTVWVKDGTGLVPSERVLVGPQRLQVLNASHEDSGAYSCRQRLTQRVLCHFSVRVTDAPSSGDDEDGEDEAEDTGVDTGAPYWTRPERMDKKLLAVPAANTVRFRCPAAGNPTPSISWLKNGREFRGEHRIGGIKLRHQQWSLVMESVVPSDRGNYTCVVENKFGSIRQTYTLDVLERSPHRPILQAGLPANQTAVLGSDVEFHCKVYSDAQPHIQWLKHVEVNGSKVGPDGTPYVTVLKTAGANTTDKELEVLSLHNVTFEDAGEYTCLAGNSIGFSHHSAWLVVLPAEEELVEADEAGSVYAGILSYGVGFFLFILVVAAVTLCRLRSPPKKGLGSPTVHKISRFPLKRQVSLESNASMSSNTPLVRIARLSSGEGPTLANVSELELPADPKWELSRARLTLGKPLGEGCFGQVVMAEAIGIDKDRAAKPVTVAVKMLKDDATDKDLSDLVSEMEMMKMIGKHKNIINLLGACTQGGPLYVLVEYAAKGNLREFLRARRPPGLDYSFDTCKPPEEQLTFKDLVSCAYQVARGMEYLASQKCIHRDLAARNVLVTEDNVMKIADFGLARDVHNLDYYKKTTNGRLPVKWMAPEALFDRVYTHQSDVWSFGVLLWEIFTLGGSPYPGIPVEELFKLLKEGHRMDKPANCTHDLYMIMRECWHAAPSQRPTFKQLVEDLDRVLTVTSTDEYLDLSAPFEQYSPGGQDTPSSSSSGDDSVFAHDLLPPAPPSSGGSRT
Sequence of Tyrosine-protein kinase Fgr (Homo sapiens) (P09769 2-529 limits assumed): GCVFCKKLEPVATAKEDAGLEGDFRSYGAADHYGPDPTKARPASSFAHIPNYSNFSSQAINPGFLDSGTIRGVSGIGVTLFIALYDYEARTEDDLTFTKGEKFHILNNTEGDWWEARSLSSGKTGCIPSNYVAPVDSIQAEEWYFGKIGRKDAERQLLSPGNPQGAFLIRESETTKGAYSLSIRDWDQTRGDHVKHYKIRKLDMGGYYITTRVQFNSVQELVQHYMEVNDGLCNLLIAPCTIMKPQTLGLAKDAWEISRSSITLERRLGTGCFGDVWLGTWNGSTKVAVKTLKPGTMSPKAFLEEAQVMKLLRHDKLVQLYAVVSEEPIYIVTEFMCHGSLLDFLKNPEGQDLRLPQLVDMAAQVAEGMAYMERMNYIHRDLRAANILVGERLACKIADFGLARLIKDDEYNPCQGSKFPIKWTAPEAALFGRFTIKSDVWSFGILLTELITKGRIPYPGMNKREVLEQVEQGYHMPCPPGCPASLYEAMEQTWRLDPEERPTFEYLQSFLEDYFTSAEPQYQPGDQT
Sequence of Tyrosine-protein kinase Fes/Fps (Homo sapiens) (P07332 whole entry): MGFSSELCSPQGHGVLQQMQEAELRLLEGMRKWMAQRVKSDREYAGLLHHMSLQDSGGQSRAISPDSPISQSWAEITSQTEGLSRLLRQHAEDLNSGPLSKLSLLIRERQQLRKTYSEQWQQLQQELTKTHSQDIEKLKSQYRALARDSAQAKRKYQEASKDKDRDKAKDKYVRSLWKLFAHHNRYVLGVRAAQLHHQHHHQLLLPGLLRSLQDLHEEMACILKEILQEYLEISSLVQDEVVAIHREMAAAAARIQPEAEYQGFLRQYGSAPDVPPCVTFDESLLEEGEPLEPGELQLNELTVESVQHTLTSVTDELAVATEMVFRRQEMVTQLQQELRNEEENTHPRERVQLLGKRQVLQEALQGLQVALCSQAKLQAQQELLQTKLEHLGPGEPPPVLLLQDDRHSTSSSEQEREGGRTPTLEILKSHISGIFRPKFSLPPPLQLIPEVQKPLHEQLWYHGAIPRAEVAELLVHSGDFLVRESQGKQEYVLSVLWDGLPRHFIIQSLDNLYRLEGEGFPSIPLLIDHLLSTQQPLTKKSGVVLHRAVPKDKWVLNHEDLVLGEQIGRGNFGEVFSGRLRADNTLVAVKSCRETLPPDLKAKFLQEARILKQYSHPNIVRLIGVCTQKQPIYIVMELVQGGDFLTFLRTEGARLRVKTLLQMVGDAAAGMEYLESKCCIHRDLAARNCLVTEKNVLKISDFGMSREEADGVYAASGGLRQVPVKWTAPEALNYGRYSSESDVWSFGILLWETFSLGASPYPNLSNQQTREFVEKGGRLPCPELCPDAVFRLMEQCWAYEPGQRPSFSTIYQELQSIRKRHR
Sequence of Non-receptor tyrosine-protein kinase TYK2 (Homo sapiens) (P29597 whole entry): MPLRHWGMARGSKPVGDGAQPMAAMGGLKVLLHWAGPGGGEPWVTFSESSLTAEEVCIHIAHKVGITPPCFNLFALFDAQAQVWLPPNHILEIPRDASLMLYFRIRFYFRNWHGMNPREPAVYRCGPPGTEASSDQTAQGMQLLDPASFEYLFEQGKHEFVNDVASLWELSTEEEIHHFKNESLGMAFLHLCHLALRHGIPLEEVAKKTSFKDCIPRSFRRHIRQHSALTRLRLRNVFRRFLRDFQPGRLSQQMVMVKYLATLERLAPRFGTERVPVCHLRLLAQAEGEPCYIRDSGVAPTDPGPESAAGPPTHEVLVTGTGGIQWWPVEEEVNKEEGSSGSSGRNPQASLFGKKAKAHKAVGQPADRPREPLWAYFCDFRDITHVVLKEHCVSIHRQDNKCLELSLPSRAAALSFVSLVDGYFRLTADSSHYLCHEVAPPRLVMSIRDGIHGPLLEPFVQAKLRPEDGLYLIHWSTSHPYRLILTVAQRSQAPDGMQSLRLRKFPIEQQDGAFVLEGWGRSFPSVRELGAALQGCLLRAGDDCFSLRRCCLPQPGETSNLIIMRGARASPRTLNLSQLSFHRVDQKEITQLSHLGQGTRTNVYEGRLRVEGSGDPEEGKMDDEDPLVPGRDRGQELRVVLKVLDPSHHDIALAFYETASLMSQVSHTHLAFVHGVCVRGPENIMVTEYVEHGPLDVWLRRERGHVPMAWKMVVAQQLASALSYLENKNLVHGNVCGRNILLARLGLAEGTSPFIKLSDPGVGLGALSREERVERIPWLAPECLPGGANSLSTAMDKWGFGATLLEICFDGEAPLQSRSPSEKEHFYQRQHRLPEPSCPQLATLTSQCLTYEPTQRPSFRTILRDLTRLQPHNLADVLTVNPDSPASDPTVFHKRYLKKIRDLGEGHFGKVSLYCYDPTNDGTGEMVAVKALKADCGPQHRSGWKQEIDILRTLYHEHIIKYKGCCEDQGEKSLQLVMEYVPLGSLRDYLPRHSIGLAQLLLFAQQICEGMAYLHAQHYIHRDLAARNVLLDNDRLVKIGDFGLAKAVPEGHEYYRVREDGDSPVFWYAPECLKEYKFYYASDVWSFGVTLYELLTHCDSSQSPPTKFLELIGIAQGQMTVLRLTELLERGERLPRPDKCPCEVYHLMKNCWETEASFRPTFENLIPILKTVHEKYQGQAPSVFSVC
Sequence of Vascular endothelial growth factor receptor 1 (Homo sapiens) (P17948 whole entry): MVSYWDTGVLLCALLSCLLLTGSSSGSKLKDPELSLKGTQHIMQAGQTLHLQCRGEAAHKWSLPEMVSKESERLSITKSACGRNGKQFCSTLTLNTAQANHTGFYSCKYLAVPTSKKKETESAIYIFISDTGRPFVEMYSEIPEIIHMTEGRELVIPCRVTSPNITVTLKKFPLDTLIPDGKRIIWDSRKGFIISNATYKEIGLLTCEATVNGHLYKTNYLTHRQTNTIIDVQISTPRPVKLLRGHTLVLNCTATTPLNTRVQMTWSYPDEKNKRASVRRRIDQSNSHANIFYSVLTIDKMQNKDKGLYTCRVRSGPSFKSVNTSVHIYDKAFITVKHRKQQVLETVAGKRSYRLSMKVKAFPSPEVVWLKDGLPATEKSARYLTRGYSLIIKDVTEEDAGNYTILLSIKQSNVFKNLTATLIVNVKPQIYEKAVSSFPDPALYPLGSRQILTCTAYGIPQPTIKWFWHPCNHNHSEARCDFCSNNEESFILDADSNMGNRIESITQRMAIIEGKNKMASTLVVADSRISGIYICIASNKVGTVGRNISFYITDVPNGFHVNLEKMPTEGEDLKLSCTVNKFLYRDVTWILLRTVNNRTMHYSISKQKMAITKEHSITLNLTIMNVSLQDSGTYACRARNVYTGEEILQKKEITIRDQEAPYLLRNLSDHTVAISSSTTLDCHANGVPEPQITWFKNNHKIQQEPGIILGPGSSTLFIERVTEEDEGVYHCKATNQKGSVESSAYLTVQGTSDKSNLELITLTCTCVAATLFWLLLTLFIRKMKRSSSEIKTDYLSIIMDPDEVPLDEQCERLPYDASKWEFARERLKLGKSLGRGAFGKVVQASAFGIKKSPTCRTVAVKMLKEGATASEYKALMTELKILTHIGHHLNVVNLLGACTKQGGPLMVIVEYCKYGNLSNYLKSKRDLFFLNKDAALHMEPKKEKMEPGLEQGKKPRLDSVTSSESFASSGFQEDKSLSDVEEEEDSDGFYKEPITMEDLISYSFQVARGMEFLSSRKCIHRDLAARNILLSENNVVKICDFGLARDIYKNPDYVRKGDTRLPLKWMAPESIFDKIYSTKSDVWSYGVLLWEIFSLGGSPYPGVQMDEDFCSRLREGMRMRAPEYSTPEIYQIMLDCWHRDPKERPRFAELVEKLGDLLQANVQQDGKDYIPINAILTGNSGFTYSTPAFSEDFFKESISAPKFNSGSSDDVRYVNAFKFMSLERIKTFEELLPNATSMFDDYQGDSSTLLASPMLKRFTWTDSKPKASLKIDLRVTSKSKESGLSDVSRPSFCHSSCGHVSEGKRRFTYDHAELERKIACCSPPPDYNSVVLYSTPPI

On to `C[C@@H](Oc1cc(-n2cnc3ccc(OC[C@@H](O)CO)cc32)sc1C(N)=O)c1ccccc1Cl`, for which the inhibition in experiment [1] is 4.95%; in experiment [2], -0.94%; in experiment [3], 0.05%; in experiment [4], -7.07%; in experiment [5] it was 0.72%; in [6] it was -1.37%. The inhibition in experiment [7] was 8.23%; in [8], 0.92%; in [9] it was 6.57%; in experiment [10] it was -1.57%; in experiment [11], 0.23%; in experiment [12] it was 0.03%. Moreover, the inhibition in experiment [13] was 4.04%; in [14], -1.57%; in experiment [15], -1.26%; in experiment [16], 0.49%; in experiment [17] it was 5.21%; in experiment [18], -3.1%. Further, the results for the inhibition in [19] and in experiment [20] were 2.03% and -0.16%, respectively.
In the case of `N#Cc1c(NC(=O)c2ccccc2F)sc2c1CCCC2`, the inhibition in experiment [1] was 1.99%; in [2], -0.84%; in [3], -1.66%; in experiment [4], -6.27%; in [5] it was -0.77%; in [6], -3.13%. Further, the inhibition is -2.53% in experiment [7]; -2.94% in experiment [8]; -1.6% in [9]; 1.12% in [10]; -0.54% in experiment [11]; 1.26% in experiment [12]. In addition, the inhibition is 1.21% in [13]; -1.64% in experiment [14]; -1.09% in experiment [15]; 0.49% in experiment [16]; -1.06% in experiment [17]; -2.89% in [18]. In addition, the figures for the inhibition in experiment [19] and in [20] were 0.85% and -1.29%, respectively.
Turning to `COc1cc2ncnc(Nc3ccc4c(cnn4Cc4ccccc4)c3)c2cc1OC`, the inhibition was 7.92% in experiment [1]; 2.06% in experiment [2]; 2% in experiment [3]; -0.45% in experiment [4]; 3.82% in experiment [5]; 3.33% in experiment [6]. Also, the inhibition in [7] was 7.69%; in experiment [8], 3.3%; in experiment [9], 3.13%; in experiment [10], -0.15%; in [11], -0.35%; in experiment [12], 18.4%. Moreover, the inhibition in [13] is 44.2%; in [14], 0.61%; in experiment [15], 3.06%; in experiment [16] it was 4.33%; in experiment [17], 5.83%; in [18], -2.99%. Also, the results for the inhibition in [19] and in experiment [20] were -3.38% and 1.85%, respectively.
Consider `Nc1nccc(-c2c(-c3ccc(F)cc3)nn3cc(C(F)(F)F)ccc23)n1`, for which the inhibition is 7.28% in [1]; 5.08% in experiment [2]; 3.62% in [3]; -4.71% in experiment [4]; -0.05% in experiment [5]; 0.61% in experiment [6]. Besides, the inhibition in [7] is 2.87%; in experiment [8], 6.31%; in experiment [9], 1.74%; in experiment [10], -0.28%; in experiment [11] it was 0.14%; in experiment [12], 2.64%. Also, the inhibition in experiment [13] is 4.08%; in experiment [14], -2.26%; in experiment [15] it was 0.63%; in experiment [16], 2.41%; in experiment [17] it was -0.04%; in experiment [18], -7.47%. Besides, the results for the inhibition in experiment [19] and in [20] were -2.71% and 0.03%, respectively.
Consider `C[C@@H](Oc1cc(-n2cnc3ccc(OCC4CCN(C)CC4)cc32)sc1C(N)=O)c1ccccc1C(F)(F)F`, for which the inhibition in [1] was 4.43%; in experiment [2] it was -1.88%; in experiment [3], -1.98%; in [4], -9.02%; in experiment [5], 13%; in [6] it was -3.05%. In addition, the inhibition in [7] was 7.56%; in [8], -0.95%; in experiment [9] it was 0.66%; in experiment [10], 0.86%; in experiment [11], -0.61%; in [12], 2.16%. In addition, the inhibition is 13.4% in experiment [13]; -0.83% in [14]; -0.16% in experiment [15]; 1.99% in experiment [16]; 11% in [17]; 3.19% in experiment [18]. Also, the inhibition is 3.05% in [19] and -0.92% in experiment [20].
Regarding `COc1ccc2ncnc(Nc3ccc(OCc4ccccc4)cc3)c2c1`, the inhibition in experiment [1] was 4.76%; in experiment [2], 0.67%; in [3] it was 1.33%; in experiment [4], 1.89%; in [5], -1.53%; in experiment [6], 1.22%. The inhibition was 2.56% in experiment [7]; 1.63% in [8]; 2.3% in experiment [9]; 1.47% in experiment [10]; 2.59% in [11]; 3.7% in experiment [12]. The inhibition is 15.4% in [13]; 0.14% in experiment [14]; 1.06% in experiment [15]; 0.29% in [16]; 2.85% in experiment [17]; 1.85% in [18]. Also, the inhibition in experiment [19] is -1%; in experiment [20], 1.22%.

As usually defined, the inhibition is the drop in the measured response relative to a control, in per cent.
